Data taken from PubChem BioAssay (Tox21).
Unmarked numbers belong to inactive results. The source made the active and inactive calls. Calls follow the shape of the full dose curve.

Molecular target: Acetylcholinesterase (Homo sapiens) (UniProt P22303)
Experiment: Acetylcholinesterase (AChE) small molecule antagonists: enzyme-based qHTS assay with human liver microsomes (AID 1347399); also: nearly all actives have a fitted effect of over 60% in size
Conditions: Potency: qHTS inhibition; outcome: qHTS inhibition; series mostly up to 115 µM; activity change, negative = inhibition: at the top concentration
Outline: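 Recombinant human AChE (50 mU/mL in the enzyme mix) and human liver microsomes (0.25 mg/mL final) were preincubated with compound and NADPH (0.25 mg/mL final) for 30 min at 37 C. Acetylthiocholine/DTNB was then added; thiocholine was read colorimetrically after 10 min at room temperature.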
% is scaled to controls: 0 for no effect and ±100 for the full control effect.

Sequence of Acetylcholinesterase (Homo sapiens) (P22303 whole entry, looked up): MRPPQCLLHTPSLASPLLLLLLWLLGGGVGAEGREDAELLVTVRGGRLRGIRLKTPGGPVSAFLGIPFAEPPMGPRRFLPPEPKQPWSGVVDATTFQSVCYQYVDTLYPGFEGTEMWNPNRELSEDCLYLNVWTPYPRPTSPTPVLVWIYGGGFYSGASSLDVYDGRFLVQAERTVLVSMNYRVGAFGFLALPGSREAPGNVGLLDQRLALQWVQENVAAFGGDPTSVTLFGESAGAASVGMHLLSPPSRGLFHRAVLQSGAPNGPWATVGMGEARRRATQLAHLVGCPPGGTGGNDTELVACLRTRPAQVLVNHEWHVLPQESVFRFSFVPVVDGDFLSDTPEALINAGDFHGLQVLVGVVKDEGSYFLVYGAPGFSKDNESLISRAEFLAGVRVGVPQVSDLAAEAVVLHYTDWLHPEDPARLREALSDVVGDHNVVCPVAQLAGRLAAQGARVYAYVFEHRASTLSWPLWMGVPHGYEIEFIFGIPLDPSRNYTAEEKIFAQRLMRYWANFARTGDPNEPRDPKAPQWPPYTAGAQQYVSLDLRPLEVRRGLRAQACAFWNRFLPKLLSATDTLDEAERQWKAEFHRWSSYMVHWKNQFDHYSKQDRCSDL

Row | SMILES | activity change, negative = inhibition | Potency
1 | NC(=O)c1ccc(N)cc1 | 0.995% | –
2 | CCCCCCC1(C)CCC(=O)O1 (configuration not stated) | -1.77% | –
3 | CC(=O)OCC(CCn1cnc2cnc(N)nc21)COC(C)=O | 1.03% [at 53 µM] | –
4 | CCCCNc1ccc(C(=O)OCCN(CC)CC)cc1 | -12.3% [at 53 µM] | –
5 | C=C(C)C(=O)OCCC(F)(F)C(F)(F)C(F)(F)C(F)(F)C(F)(F)C(F)(F)F | 0.146% | –
6 | CCOC(=O)[C@H](CCc1ccccc1)N[C@H]1CS[C@H](c2cccs2)CN(CC(=O)O)C1=O | -0.213% [at 53 µM] | –
7 | COc1cccc(OC)c1C(=O)O | -1.22% | –
8 | C=CC(=O)O | 0.405% [at 53 µM] | –
9 | [K+] | 0.197% | –
10 | Cc1c(C)c([N+](=O)[O-])c(C(C)(C)C)c([N+](=O)[O-])c1C | 0.464% | –
11 | CC1=C(CC=O)C(C)(C)CCC1 | 0% | –
12 | CCCCCCCCCCCCCC[P+](CCCC)(CCCC)CCCC | – | inactive
13 | CCN1CCC[C@H]1CNC(=O)c1cc(S(N)(=O)=O)ccc1OC | -0.336% [at 53 µM] | –
14 | CCCCCCOc1ccccc1C(N)=O | -0.739% [at 53 µM] | –
15 | CCCOC(=O)c1c(Cl)c(Cl)c(Cl)c(Cl)c1C(=O)OCCC | 0.764% | –
16 | CCOC(=O)C(C)Oc1ccc(Oc2nc3ccc(Cl)cc3o2)cc1 (configuration not stated) | -1.76% | –
17 | CCO[Si](CCCSSSSCCC[Si](OCC)(OCC)OCC)(OCC)OCC | 2.41% | –
18 | CCCCCCCCCCCCCCCCCC[N+](C)(C)Cc1ccccc1 | 3.97% | –
19 | NC(N)=NN=C(/C=C/c1ccc([N+](=O)[O-])o1)/C=C/c1ccc([N+](=O)[O-])o1 | 11.8% [at 53 µM] | –
20 | CCOC(=O)C1CC(=O)C(=C(O)C2CC2)C(=O)C1 (configuration not stated) | -1.83% | –
21 | N=C(N)c1ccc(OCCCOc2ccc(C(=N)N)cc2)cc1 | 1.01% [at 53 µM] | –
22 | CCC1=C(C)CN(C(=O)NCCc2ccc(S(=O)(=O)NC(=O)NC3CCC(C)CC3)cc2)C1=O (configuration not stated) | -0.695% [at 53 µM] | –
23 | CCCCCCCCCCCC[N+](C)(C)CCCCCCCCCCCC | 15.9% | –
24 | CCOC(=O)[C@H](CCc1ccccc1)N[C@@H](C)C(=O)N1[C@H](C(=O)O)C[C@@H]2CCC[C@@H]21 | 0.0795% [at 53 µM] | –
25 | C=CN1CCCCCC1=O | -1.89% | –
26 | CCCCCCOC(=O)c1ccccc1O | -1.6% | –
27 | Cn1c(N)c(N=O)c(=O)n(C)c1=O | 0.0042% | –
